12-LOX inh = ALOX12 (human) lipoxygenase inhibition; AID 1671190; purified 12hLO, xylenol orange hydroperoxide absorbance; 580,000 tested, 1.1% active; Potency, µM (doses to about 108 µM), for inactives: at the top dose activity change, negative = inhibition, most hits filed as inhibitors; P18054; active = well fitted inhibition curve with a large enough effect; inconclusive = small, poorly fitted or top-dose-only effect, or another doubt; inactive = no such curve, though single readings can be large or run the other way; note: potency is the fitted concentration of half-maximal effect; % is set by controls: 0 for no effect and ±100 for the full control effect
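Purified human 12hLO (150 nM final) in 25 mM Hepes, 0.01% Triton X-100, pH 7.0 was preincubated 15 min at room temperature with compound. Then 40 uM arachidonic acid was added, 30 min. Hydroperoxide was read by Fe-XO absorbance ratio 573/405 nm.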
KCNH2 WT inh = blocks the wildtype human KCNH2 potassium channel; U2OS, BacMam KCNH2, thallium flux FluxOr; stronger effect = lower value; activity change, % at 1.84 µM; 340,000 tested, 0.37% active;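 active = maximum activity change below -70%; inconclusive = maximum activity change between -70% and -50%; inactive = maximum activity change above -50%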; note: % is set by controls: 0 for no effect and ±100 for the full control effect
Target sequence (Q12809 whole entry, looked up): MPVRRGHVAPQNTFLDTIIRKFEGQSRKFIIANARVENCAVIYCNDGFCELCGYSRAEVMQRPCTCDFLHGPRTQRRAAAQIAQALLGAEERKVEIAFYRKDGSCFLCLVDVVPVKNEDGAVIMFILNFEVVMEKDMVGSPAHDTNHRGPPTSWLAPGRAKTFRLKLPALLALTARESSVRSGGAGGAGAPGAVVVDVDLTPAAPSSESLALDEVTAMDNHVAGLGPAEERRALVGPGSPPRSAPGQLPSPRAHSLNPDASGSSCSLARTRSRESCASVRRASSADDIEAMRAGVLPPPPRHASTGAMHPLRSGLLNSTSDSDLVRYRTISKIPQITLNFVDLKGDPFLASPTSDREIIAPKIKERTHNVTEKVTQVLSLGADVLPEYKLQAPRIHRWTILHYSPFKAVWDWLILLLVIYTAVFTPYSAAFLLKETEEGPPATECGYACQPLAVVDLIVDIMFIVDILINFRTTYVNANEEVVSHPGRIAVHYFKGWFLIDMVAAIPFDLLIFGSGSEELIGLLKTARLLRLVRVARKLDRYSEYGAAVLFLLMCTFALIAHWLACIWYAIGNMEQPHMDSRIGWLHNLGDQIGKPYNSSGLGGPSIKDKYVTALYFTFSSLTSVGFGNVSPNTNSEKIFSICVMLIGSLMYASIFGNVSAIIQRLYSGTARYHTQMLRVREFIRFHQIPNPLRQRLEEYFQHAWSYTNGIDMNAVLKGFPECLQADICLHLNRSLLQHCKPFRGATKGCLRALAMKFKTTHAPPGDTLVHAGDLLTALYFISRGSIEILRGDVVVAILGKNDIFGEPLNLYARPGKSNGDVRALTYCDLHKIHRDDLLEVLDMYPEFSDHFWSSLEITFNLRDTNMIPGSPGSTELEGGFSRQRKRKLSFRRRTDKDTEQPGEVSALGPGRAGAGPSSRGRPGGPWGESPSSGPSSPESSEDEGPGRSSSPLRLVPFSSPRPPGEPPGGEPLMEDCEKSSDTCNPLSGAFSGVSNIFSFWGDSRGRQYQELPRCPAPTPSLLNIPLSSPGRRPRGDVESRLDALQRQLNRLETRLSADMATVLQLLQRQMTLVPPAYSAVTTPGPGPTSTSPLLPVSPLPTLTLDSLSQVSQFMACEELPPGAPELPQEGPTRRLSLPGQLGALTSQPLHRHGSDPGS
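U2OS cells transduced with wild-type KCNH2 virus are loaded with FluxOr dye for 45 min, and thallium flux is measured in kinetic reads before and after stimulation buffer. Rate constants are normalized to DMSO controls.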
ClpP mod = qHTS Assay for Activators of ClpP. AID 651965, 2013. 340,000 tested, 1.9% active. purified B. subtilis ClpP, FRET peptide cleavage, 20 min. Potency, µM (top dose mostly 57.5 µM), for the others: at the top dose activity change, negative = active; active = well fitted falling curve with a large enough effect; inconclusive = small, poorly fitted or top-dose-only effect; inactive = no such curve, though single readings can be large or run the other way; note: potency is the fitted concentration of half-maximal effect; the source files actives as falling curves though it sought activators and does not explain the sign; nearly all actives have a fitted effect of over 65% in size
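Buffer: 100 mM Tris/HCl pH8, 100 mM KCl, 0.05% low protease BSA, 2.5% glycerol, 0.01% Tween-20. ClpP 10 microg/mL final; 20 min RT; delta FRET normalized to ADEP and DMSO controls.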
Chronic BCR inh = blocks chronic active B-cell receptor signaling. 340,000 tested, 0.05% active. Potency, µM (top dose mostly 46.1 µM), without a hit: at the highest dose activity change, negative = inhibition, actives largely listed as inhibitors. AID 493014. ABC-DLBCL IkBa-CBG/CBR reporter, luminescence ratio, 4 h; active = well fitted inhibition curve with a large enough effect in the signal ratio, with a control signal flat, not every such curve was filed as active; inconclusive = small, poorly fitted or top-dose-only effect, or effect the other way, or a change in a side signal; the % refers to the signal ratio;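 note: potency is the fitted concentration of half-maximal effect; plate controls were basal doxycycline-induced cells for no effect and cells given 10 µM MG132 for full effect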
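TMD8 human ABC-DLBCL cells with doxycycline-inducible IκBα–green luciferase fusion and unfused red luciferase, in 0.5% FBS medium; compounds up to 46 uM, 4 h at 37C. Green/red luminescence ratio, filter-overlap corrected, fitted to concentration-response curves.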
KCNH2 3.1 block = inhibitors of human KCNH2 3.1 potassium channel isoform. U2OS KCNH2 3.1, thallium flux FluxOr; stronger effect = lower value. AID 720553. activity change, % (tested at about 1.8 µM). 340,000 tested, 0.95% active;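 active = maximum activity change below -70%; inconclusive = maximum activity change from -70% to -50%; inactive = maximum activity change above -50%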;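 note: thallium influx rate constant from kinetic fluorescence after stimulation buffer; % is set by controls: 0 for no effect and ±100 for the full control effect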
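Thallium flux read-out: FluxOr dye with Red40 quencher in HBSS/HEPES, 45 min at RT. Rate constants from kinetic reads were normalized to positive and negative DMSO controls. Cells: U2OS virally expressing the 3.1 isoform.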
LDHA inh = inhibitors of human lactate dehydrogenase A. P00338. purified LDHA, NADH/diaphorase-resazurin fluorescence; stronger effect = lower value. activity change, % (values are at about 110 or 230 µM). 480,000 tested, 0.15% active; in the data active = activity change below about -30%; inconclusive = mostly about -25% to -30%;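 note: plate controls were DMSO wells for no effect and wells without enzyme for full effect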
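LDH5 2 nM; NADH 0.06 mM, pyruvate 0.2 mM; 200 mM Tris pH 7.4, EDTA, Tween-20; 5 min RT. Detection: diaphorase 0.133 mg/mL + resazurin 37 µM, fluorescence ex540/em590 at 0 and 20 min; normalized to enzyme-free and DMSO wells.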
* marks the source's active call; other numbers are inactive results; i = inactive; ? = inconclusive; . = not tested or not shown; ! = not confirmed by another sample. Hits are enriched below; roughly 3% of the tested compounds scored in any of these assays.

SMILES	12-LOX inh	KCNH2 WT inh	ClpP mod	Chronic BCR inh	KCNH2 3.1 block	LDHA inh
O=C(OCC1CCCO1)c1ccc(O)cc1 (stereo not given)	-7%	.	.	.	.	-10
COc1ccc(Nc2nc(C)c(C(C)=O)s2)cc1	45µM*	.	-1%	.	.	-7
CCN(CCC(=O)Nc1cc(OC)cc(OC)c1)Cc1ccccc1	-19%	20	-16%	-8%	-27	9
CC(C)CNC(=O)C1CCN(c2ncnc3sc4c(c23)CCCC4)CC1	?	.	.	.	.	13
CCOC(=O)Cn1nnc(-c2ccc([N+](=O)[O-])cc2)n1	-5%	1	-3%	?	?	-3
N#Cc1ccccc1OCCCN1CCC(Cc2ccccc2)CC1	?	-90*	-1%	-2%	-96*	-16
COc1ccc(OC)c(CNC(=O)c2ccc(-c3nc(CSc4ccccc4)c(C)o3)cc2)c1	-12%	.	18µM*	.	.	-6
S=C(NCCc1c[nH]c2ccccc12)Nc1ccc(Cl)cc1	?	.	.	.	.	6
Cn1c(=O)c2cn(S(=O)(=O)c3ccc4c(c3)CCCC4)nc2n(C)c1=O	3%	.	.	.	.	-4
CCN1C(=S)N[C@@H](c2ccccc2)C(C(=O)OC)=C1C	-28%	1	1%	?	-25	0
c1ccc(-c2c(-c3ccccc3)n(Cc3ccco3)c3ncnc(NCCCn4ccnc4)c23)cc1	.	13	25µM*	?	.	1
O=C(/C=C/c1ccc(Cl)cc1)N1CCN(c2ccc(Cl)cc2[N+](=O)[O-])CC1	0%	-133*	-1%	16%	-96*	-3
COc1ccc(/C=C/C(=O)OCC(=O)Nc2ccc(C)cc2)cc1S(=O)(=O)N1CCOCC1	-5%	-2	7.9µM*	-14%	-11	-6
Cc1c(Cl)cccc1NC(=S)N=Nc1c(O)n(CN2CCOCC2)c2ccccc12	.	i	.	7.3µM*	-2	-5
CC(=O)Oc1ccc(C(=O)Nc2ccc3c(c2)C(=O)N(CCC(=O)O)C3=O)cc1	-13%	-20	28µM*	11%	5	-6
Nc1[nH]c(=S)[nH]c(=O)c1-c1ccccc1	7.1µM*	-183*	-4%	1%	7	3
Cc1cc(C)c2c(=O)cc(C(=O)Nc3ccc(S(N)(=O)=O)cc3)oc2c1	?	.	.	.	.	-5
COCCNC(=O)COC(=O)c1cc(-c2ccc(Cl)s2)nc2ccccc12	-21%	.	.	.	.	-7
COc1ccc(C(=O)Oc2ccc(/C=N/NC(=O)c3ccccc3OC)cc2[N+](=O)[O-])cc1	-8%	21	28µM*	?	1	-2
CCOc1c(C)cc(-c2ncccc2O)cc1C	-14%	-15	28µM*	?	7	-3
COC(=O)c1ccccc1N/C=C/C(=O)c1ccc(Br)cc1	1%	2	25µM*	?	-5	-6
CCC1CCCCN1CC(O)Cn1c2ccccc2n2c(=O)cc(C)c(C#N)c12 (stereo not given)	14%	24	28µM*	5%	6	-11
CCOc1ccc(C(N)=S)cc1	14µM*	.	.	.	.	6
CC(C)C[C@H]1CN=C(Nc2ccccc2)N1CCCC1CCCCC1	-21%	9	0%	?	-41	-18
CCCn1nc(C(=O)N2CCN(c3ccccc3)CC2)c2ccccc2c1=O	-2%	.	.	.	.	-6
SMILES	12-LOX inh	KCNH2 WT inh	ClpP mod	Chronic BCR inh	KCNH2 3.1 block	LDHA inh
Cc1ccccc1-c1nc(CSc2nc(C)c(CCO)c(=O)[nH]2)c(C)o1	1%	.	.	.	.	4
O=C1CCSc2ccc(C(=O)NO)cc2N1	40µM*	.	.	.	.	-2
COc1ccc(NC(=O)NCCCCc2ccccc2)cc1	0%	-3	2%	2%	10	-4
Cc1cccc(Cn2c(NCCCN3CCOCC3)nc3c2c(=O)[nH]c(=O)n3C)c1	4%	.	.	.	.	0
Cc1ccc(/C=N/NC(=O)c2cc(-c3ccccc3)nc3ccccc23)o1	-21%	-5	-7%	?	-1	-3
O=C(NCC#Cc1ccccc1)N1CCCCCCC1	20%	.	.	.	.	0
COc1cccc(/C=C(\C#N)c2ccc(Cl)cc2)c1OC(C)C	13%	.	.	.	.	-8
CCn1cc(S(=O)(=O)N2CCC(Cc3nncn3CC)C2)cn1 (stereo not given)	37%	.	.	.	.	.
N/C(=N/OCc1cccc([N+](=O)[O-])c1)c1nonc1N	-3%	1	11µM*	?	14	5
Cn1nnnc1SCC(=O)NC1CCCCC1	-44%	-26	-1%	3%	-4	-9
C/C(=N/NC(=S)NC1CCCCC1)c1ccc(C(C)(C)C)cc1	?	.	.	.	.	17
O=C1c2cccc(O)c2C(=O)c2c(O)cccc21	34%	.	.	0%	.	.
Cn1c(=O)cc(OCCCC(=O)N2CCCCC2)c2ccccc21	0%	6	-4%	-14%	9	-1
CCCCn1cc(S(=O)(=O)c2ccc(CC)cc2)c(=O)c2cc(F)c(N3CCCC(C)C3)cc21 (stereo not given)	-11%	.	16µM*	.	.	-7
O=C(Nc1nn[nH]n1)c1cc(-c2ccccc2)nc2ccccc12	4%	.	.	.	.	-5
CCCc1ccc(-c2cc(C(=O)Nc3cccnc3)c3ccccc3n2)cc1	-12%	.	.	.	.	4
COc1ccc(NC(=O)C(C)Sc2ccccc2C(=O)NCC(=O)C(C)(C)C)cc1OC (stereo not given)	?	.	.	.	.	0
CC(Oc1ccc(Cl)cc1Cl)C(=O)Nc1ccc2oc(-c3ccncc3)nc2c1 (stereo not given)	3%	-4	8.9µM*	5%	-3	-9

Assay outcomes deposited in PubChem BioAssay by National Center for Advancing Translational Sciences (NCATS).
